Data as given in the supplement of paper PMC12494721.
Structures can show the parent of a compound that is named as a salt. Values without a mark were called inactive.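 Rule for the calls: for the amine columns active = adjusted P below 0.05 in both replicates with a change the same way and a mean fold change under 0.8 or over 1.25; inactive = the rest.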

These compounds were tested on Escherichia coli IAI1 (assay: fold change of Cadaverine concentration vs plate DMSO controls (fold change (ratio)); higher = more amine produced, active = hit call of the paper (significant change in both replicates, either direction)). Settings: incubation time: 27 h, anaerobic, 37 °C.
Summary of the method: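 Using LC–triple-quadrupole MS with dynamic MRM, amines were quantified against external calibration curves and corrected for drift within each batch. Samples were whole anaerobic mGAM cultures of four gut strains, grown 27 h at 37 °C from OD 0.1 before 1:1 dilution, extracted with cold acetonitrile/methanol containing 0.1% formic acid and centrifuged. Compounds were present at 20 µM final (sweeteners at 50 µM final). The numbers are fold changes versus plate DMSO controls, each the mean of 2 biological replicates.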
For `CN(CCOc1ccc(NS(C)(=O)=O)cc1)CCc1ccc(NS(C)(=O)=O)cc1` [Dofetilide] (20 µM), the “fold change of Cadaverine concentration” value was 1.05.
For `COc1cc2nc(N3CCN(C(=O)c4ccco4)CC3)nc(N)c2cc1OC` [Prazosin hydrochloride] (20 µM), the “fold change of Cadaverine concentration” value was 0.968.
For `CCc1c2c(nc3ccc(OC(=O)N4CCC(N5CCCCC5)CC4)cc13)-c1cc3c(c(=O)n1C2)COC(=O)[C@]3(O)CC` [Irinotecan hydrochloride trihydrate] (20 µM), the “fold change of Cadaverine concentration” value was 0.994.
With `O=C(O)CCNC(=O)c1ccccc1` [Betamipron] (20 µM) the “fold change of Cadaverine concentration” value was 1.06.
`Cc1cc(C(C)(C)CC(C)(C)C)ccc1OCCOCC[N+](C)(C)Cc1ccccc1` [Methyl benzethonium chloride] (20 µM) was tested, and the “fold change of Cadaverine concentration” value was 1.04.
For `CCN1CCN(C(=O)N[C@@H](C(=O)N[C@@H]2C(=O)N3C(C(=O)O)=C(CSc4nnnn4C)CS[C@H]23)c2ccc(O)cc2)C(=O)C1=O` [Cefoperazone dihydrate] (20 µM), the “fold change of Cadaverine concentration” value was 1.36.
With `CN(C)CCCN1c2ccccc2CCc2ccccc21` [Imipramine hydrochloride] (20 µM) the “fold change of Cadaverine concentration” value was 0.976.
With `CCOC(=O)C1=C(C)NC(C)=C(C(=O)OC)C1c1cccc(Cl)c1Cl` (stereo not given) [Felodipine] (20 µM) the “fold change of Cadaverine concentration” value was 0.893.
With `CCOC(=O)C1=C(COCCN)NC(C)=C(C(=O)OC)C1c1ccccc1Cl` (stereo not given) [Amlodipine] (20 µM) the “fold change of Cadaverine concentration” value was 1.1.
With `O=C(O)c1cn(C2CC2)c2cc(N3CCNCC3)c(F)cc2c1=O` [Ciprofloxacin hydrochloride monohydrate] (20 µM) the “fold change of Cadaverine concentration” value was 0.176 (active).
